# According to PubChem BioAssay (Tox21):
# Several values for one entry are separate records, joined by “and”; a condition that tells them apart may be missing. Equal values may be shown once. Results filed as inconclusive are left out. Entries that show only a call come without a potency. The source holds several records for some structures; these can differ, active in one and inactive in another. Activity calls are given as the source filed them. Calls come from the whole dose curve.
# Assay: qHTS assay for small molecule agonists of the antioxidant response element (ARE) signaling pathway - cell viability counter screen (AID 743203); note: nearly all actives have a fitted effect of over 55% in size
# Details: ARE-bla HepG2 viability, CellTiter-Glo luminescence, 16 h; series mostly up to 73.3 µM
# Text: National Center for Advancing Translational Sciences [NCATS]
# NIH Chemical Genomics Center [NCGC]
# U.S. Environmental Protection Agency [EPA]
# National Institutes of Environmental Health Sciences [NIEHS]
# National Toxicology Program [NTP]
# U.S. Food and Drug Administration [FDA]
# Oxidative stress has been implicated in the pathogenesis of a variety of diseases ranging from cancer to neurodegeneration. The antioxidant response element (ARE) signaling pathway plays an important role in the amelioration of oxidative stress. The CellSensor ARE-bla HepG2 cell line (Invitrogen) can be used for analyzing the Nrf2/antioxidant response signaling pathway. Nrf2 (NF-E2-related factor 2) and Nrf1 are transcription factors that bind to AREs and activate these genes. The CellSensor ARE-bla Hep G2 cell line contains a beta-lactamase reporter gene under control of the Antioxidant Response Element (ARE) stably integrated into HepG2 cells. The activation of the report gene under culture conditions can be detected by fluorescence intensity. This cell line has been used to screen the Tox21 10K compound library to identify agonists that induce oxidative stress. The cytotoxicity of the Tox21 compound library against the ARE-bla cell line was tested in parallel by measuring the cell viability using CellTiter-Glo assay (Promega, Madison, WI) in the same wells.
# Tox21 Assay Protocol Summary:
# ARE-bla HepG2 cells were dispensed at 2,000 cells/5 ul/well in 1536-well white wall/solid bottom plates using a Multidrop Combi (ThermoFisher Scientific, Waltham, MA) dispenser. After the assay plates were incubated at 37C/5% CO2 for 5 hrs, 23 nL of compounds dissolved in DMSO, positive controls or DMSO only was transferred to the assay plate by a pintool work station (Kalypsys, San Diego, CA). The plates were incubated at 37C/5% CO2 for 16 hrs, followed by addition of 4 ul/well of CellTiter-Glo reagent into the assay plates using a Flying Reagent Dispenser (Aurora Discovery, San Diego, CA). After 30 min incubation at room temperature, the luminescence intensity in the assay plates was measured using a ViewLux (PerkinElmer, Shelton, CT) plate reader.
# Potency is the fitted concentration of half-maximal effect.
row,SMILES,Potency
1,CCN,inactive
2,CCCCCCCCCBr,inactive
3,CC(C)OC(=O)C(O)(c1ccc(Cl)cc1)c1ccc(Cl)cc1,inactive
4,CNC(C)Cc1ccc2c(c1)OCO2 (stereo not given),inactive
5,Cc1cc(C)cc(OP(=O)(Oc2cc(C)cc(C)c2)Oc2cc(C)cc(C)c2)c1,inactive
6,CCCOCC(=Nc1ccc(Cl)cc1C(F)(F)F)n1ccnc1,13.7 µM (active)
7,NNC(=O)c1ccccc1,inactive
8,CN(C)C(=S)[S-].CN(C)C(=S)[S-].[Cu+2],3.33 µM (active)
9,Cc1ccc(OP(=O)(Oc2ccccc2)Oc2ccccc2)cc1,inactive
10,ClC1=C(Cl)C2(Cl)C3C(Cl)C=CC3C1(Cl)C2(Cl)Cl (stereo not given),61.1 µM (active)
11,O=C1NCN(c2ccccc2)C12CCN(CC1COc3ccccc3O1)CC2 (stereo not given),inactive
12,CC1(C)CN=C(NN=C(/C=C/c2ccc(C(F)(F)F)cc2)/C=C/c2ccc(C(F)(F)F)cc2)NC1,8.63 µM (active)
13,CCc1nn(C)c(C(=O)NCc2ccc(C(C)(C)C)cc2)c1Cl,24.3 µM (active)
14,CC(=O)Nc1ccc2c(c1)Cc1ccccc1-2,inactive
15,c1ccc2c(c1)[nH]c1cnccc12,inactive
16,CC(=O)[O-].CC(=O)[O-].[Hg+2],1.22 µM (active)
17,O=c1[nH]c2ccccc2n1C1CCN(CCCC(c2ccc(F)cc2)c2ccc(F)cc2)CC1,24.3 µM (active) and 33.5 µM (active)
18,S=C=Nc1cccc2ccccc12,15.2 µM (active)
19,C[C@H]1CC[C@@H]2[C@@H](C)[C@H]3[C@H](C[C@H]4[C@@H]5CC=C6CC(O[C@@H]7O[C@H](CO)[C@H](O)[C@H](O[C@@H]8O[C@H](CO)[C@@H](O)[C@H](O)[C@H]8O)[C@H]7O[C@H]7O[C@@H](C)[C@H](O)[C@@H](O)[C@H]7O)CC[C@]6(C)[C@H]5CC[C@]34C)N2C1 (stereo not given in full),7.94 µM (active)
20,C[C@]12CC[C@H]3[C@@H](CCC4=CC(=O)CC[C@@]43C)[C@@H]1CC[C@@H]2O,inactive

row,SMILES,Potency
1,O=C(O)C1C2CCC(O2)C1C(=O)O (stereo not given),inactive
2,CCCN(CCC)c1c([N+](=O)[O-])cc(S(N)(=O)=O)cc1[N+](=O)[O-],29.1 µM (active)
3,CCCCCCCCCCCCCCCCCCn1cc[n+](C)c1,15.3 µM (active)
4,C[C@@H]1CC[C@@]2(OC1)O[C@H]1[C@@H](O)[C@H]3[C@@H]4CC[C@H]5C[C@@H](O[C@@H]6O[C@H](CO)[C@H](O[C@@H]7O[C@H](CO)[C@@H](O)[C@H](O[C@@H]8OC[C@@H](O)[C@H](O)[C@H]8O)[C@H]7O[C@@H]7O[C@H](CO)[C@@H](O)[C@H](O[C@@H]8O[C@H](CO)[C@@H](O)[C@H](O)[C@H]8O)[C@H]7O)[C@H](O)[C@H]6O)[C@H](O)C[C@]5(C)[C@H]4CC[C@]3(C)[C@H]1[C@@H]2C,20.5 µM (active)
5,C1CCC2CCCCC2C1 (stereo not given),inactive
6,COC12CC[C@@]3(C[C@@H]1C(C)(O)C(C)(C)C)[C@H]1Cc4ccc(O)c5c4[C@@]3(CCN1CC1CC1)[C@H]2O5 (stereo not given in full),68.1 µM (active)
7,Oc1ccc(C(c2ccc(O)cc2)(C(F)(F)F)C(F)(F)F)cc1,inactive and 43.3 µM (active)
8,c1ccc(Nc2ccc3ccccc3c2)cc1,inactive
9,Cc1cc(C)c(C2=C(OC(=O)CC(C)(C)C)C3(CCCC3)OC2=O)c(C)c1,inactive
10,COC(=O)N(C(=O)N1CO[C@@]2(C(=O)OC)Cc3cc(Cl)ccc3C2=N1)c1ccc(OC(F)(F)F)cc1,inactive
11,CC(=O)O[C@H]1CC[C@@]2(C)C(=CC[C@@H]3[C@@H]2CC[C@]2(C)C(=O)CC[C@@H]32)C1,inactive
12,CC(C)CCCCCOC(=O)c1ccccc1C(=O)OCCCCCC(C)C,inactive
13,CC(C)CCCCCCCOP(=O)(Oc1ccccc1)Oc1ccccc1,inactive
14,[Hg+2].[I-].[I-],9.69 µM (active)
15,OC(c1ccc(Cl)cc1)(c1ccc(Cl)cc1)C(Cl)(Cl)Cl,43.3 µM (active)
16,CCCN(CCC)CCc1c[nH]c2ccccc12,inactive
17,N#CSCSC#N,55.7 µM (active) and 48.1 µM (active)
18,FC(Cl)(Cl)Cl,inactive
19,Cn1cc(C2=C(c3cn(C4CCN(Cc5ccccn5)CC4)c4ccccc34)C(=O)NC2=O)c2ccccc21,inactive
20,c1ccc(OCC2CO2)cc1 (stereo not given),inactive
